High-throughput results: PubChem BioAssay, National Center for Advancing Translational Sciences (NCATS)
KDM5B inh = KDM5B demethylase inhibition; Q9UGL1; hit rate 2.6% among 220,000; Potency, µM (titrated, usually from 57.7 µM), hits mostly inhibitors; KDM5B demethylase, FDH-coupled NADH fluorescence (FDH is formaldehyde dehydrogenase); also: nearly all actives have a fitted effect of over 70% in size
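Inhibition is measured as reduced NADH fluorescence generation from FDH coupling to formaldehyde release. Truncated KDM5BΔAP at 200 nM final acts on H3K4me3 peptide (12.5 µM in substrate mix) in pH 7.5 HEPES buffer with Tween-20, 30 min, room temperature.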
IP6K1 inh = blocks human inositol hexakisphosphate kinase 1; Q92551; IP6K1 kinase, ADP-Glo luminescence, 2 h; active compounds read low; activity change, % (series mostly up to about 58 µM); hit rate 0.81% among 140,000; AID 1645851; in the data active = activity change below about -25%
Target sequence (Q92551 whole entry, looked up): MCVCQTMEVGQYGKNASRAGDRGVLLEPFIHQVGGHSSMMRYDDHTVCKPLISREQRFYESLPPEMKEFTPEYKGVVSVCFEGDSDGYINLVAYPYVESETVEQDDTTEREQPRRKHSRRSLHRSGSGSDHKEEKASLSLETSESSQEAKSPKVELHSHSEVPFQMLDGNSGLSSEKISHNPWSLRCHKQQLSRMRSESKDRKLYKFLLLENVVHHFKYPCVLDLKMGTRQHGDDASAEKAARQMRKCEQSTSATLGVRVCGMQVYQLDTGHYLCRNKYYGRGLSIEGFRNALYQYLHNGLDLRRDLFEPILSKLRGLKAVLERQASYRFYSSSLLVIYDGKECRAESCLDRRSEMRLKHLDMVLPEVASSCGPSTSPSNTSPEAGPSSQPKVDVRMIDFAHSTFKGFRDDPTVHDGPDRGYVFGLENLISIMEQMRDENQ
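ADP-Glo luminescence measures ADP made by human IP6K1 during a 2 h RT reaction with ATP/IP6 (mix at 1.3 mM/130 uM); top library doses 57.5 and 19.1 uM final.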
IP6K1 inh cnf = confirmation of human IP6K1 inhibitors | shares compounds with IP6K1 inh | recombinant IP6K1 kinase, ADP-Glo luminescence, 2 h | Potency, µM (highest dose often 49 µM), usual class: inhibitors | hit rate 13% among 1,200; also: nearly all actives have a fitted effect of over 65% in size
Of the large screens only hits and unclear results are named; the others gave an inactive call (follow-up assays come after a bar, where shown). An excerpt weighted towards active compounds, which were near 2.8% of everything screened. Unless noted, calls follow the shape of the dose curve; as a rule, active = well fitted inhibition curve with a large enough effect; inconclusive = small, poorly fitted or top-dose-only effect; inactive = no such curve, though single readings can be large or run the other way.

Cc1cc(C)n(CCC(=O)NCC23CCCC=C2NC(=O)CC3)n1 (configuration not stated)	none (no result: KDM5B inh)
CSc1ccc(-c2cccc(CN3CCC(NC(=O)c4ccc(C(F)(F)F)cc4)CC3)c2)cc1	none (no result: KDM5B inh)
Cc1cc(C)c2c(=O)n(CC(=O)Nc3ccc(C)c(F)c3)c(=O)n(-c3ccccc3)c2n1	none (no result: IP6K1 inh)
Cc1ccc2nc(CO[C@H]3CN(C4CCCCC4)C[C@H]3F)[nH]c2c1	KDM5B inh inconclusive
O=C(C1CC1)N1CCN(c2nccc(Nc3ccccc3F)n2)CC1	none (no result: KDM5B inh)
COc1ccc(C)cc1NC(=O)c1cc(S(=O)(=O)N2CCN(c3cccc(C)c3C)CC2)ccc1F	KDM5B inh inconclusive
O=C(Nc1nc(C23CC4CC(CC(C4)C2)C3)cs1)c1cc(-c2ccncc2)nc2ccccc12	none (no result: IP6K1 inh)
CCn1c(CO)nnc1C1CC(NC(=O)NCCc2ccccc2F)C1 (configuration not stated)	none
c1ccc2cc(-c3nc(C4CCOC4)no3)ncc2c1 (configuration not stated)	KDM5B inh inconclusive
Cn1nccc1Nc1nccc(-c2ccn([C@H](CO)c3ccc(Cl)c(F)c3)c(=O)c2)n1	IP6K1 inh -36 (no result: KDM5B inh) | IP6K1 inh cnf 8.2µM
CN1[C@@H](CCC(=O)N2CCc3ccccc32)CNC(=O)[C@@H]2[C@H]1CCN2Cc1cccs1	none
CC(C)C(=O)Nc1cccc(C(=O)Nc2nnc(C(F)(F)F)s2)c1	IP6K1 inh -29 | IP6K1 inh cnf inactive
O=C(O)c1cccc(NC(=O)c2cccc(S(=O)(=O)Nc3cccc(F)c3)c2)c1	none
O=C(NCCc1ccc(F)cc1)c1ccc2nnc(-c3cc(F)ccc3F)n2c1	none (no result: KDM5B inh)
Cn1c(=O)[nH]c(=O)c2c1nc(SCCc1ccccc1)n2CC(O)COc1ccccc1 (configuration not stated)	none (no result: IP6K1 inh)
CNC(=O)c1cc(C2CC2)nc2onc(C3CCN(C(=O)C4CCCCC4)C3)c12 (configuration not stated)	none (no result: KDM5B inh)
Cc1ccc(Cl)cc1NC(=O)c1csnn1	IP6K1 inh -37 | IP6K1 inh cnf inconclusive
Cc1ccc(-c2csc3ncnc(Sc4nnc(CN5CCCC5)o4)c23)cc1	none (no result: IP6K1 inh)
COc1cc(OC)cc(-c2onc(C)c2C(=O)NC(C)CCc2ccccc2)c1 (configuration not stated)	KDM5B inh inconclusive
CNC(=O)C1=C(OCc2ccccc2)c2ccccc2[S+](=O)([O-])N1c1c(C)cccc1C	none (no result: KDM5B inh)
CN1CCSc2ccc(C(=O)NCc3ccccc3)cc21	KDM5B inh inconclusive
CC1(C(=O)Nc2ccc(F)c(Cl)c2)COCc2cnc(Nc3ccccc3)nc21 (configuration not stated)	KDM5B inh inconclusive
O=C(CCn1cncn1)N1CCC(c2nccn2Cc2cccnc2)CC1	IP6K1 inh -38 | IP6K1 inh cnf inactive
COc1ccc(-c2cc(C(=O)N3CCN(C(C)=O)CC3)c3cnn(C)c3n2)cc1	none (no result: KDM5B inh)
O=S(=O)(c1ccc(-c2cnc(C3CC3)o2)cc1)N1CCN(c2ccc(F)cc2)CC1	none
COc1ccc(/C=C/c2ccc3c(c2)C(=O)N2CC[C@H](NC(=O)c4cnccn4)[C@H]2C(=O)N3)cc1	KDM5B inh inconclusive
Cc1ccc(C(C(=O)N2CCC(Cc3noc(C)n3)CC2)N(C)C)cc1 (configuration not stated)	IP6K1 inh -27 | IP6K1 inh cnf inactive
COC(=O)c1[nH]c2ccc(F)cc2c1NC(=O)c1ccccc1F	none (no result: IP6K1 inh)
CCN(CC)c1ccc(C(=O)NCc2nnc3ccc(-c4ccc(C)cc4)nn23)cc1	none
COc1cccc(CCC(=O)N2C[C@@H]3CC[C@H](C2)N(CC2CCC2)C3=O)c1	IP6K1 inh -31 | IP6K1 inh cnf inactive
CCOCC1(C)COc2ccc(C(=O)Nc3cccc(N(C)C)c3)cc2N1 (configuration not stated)	KDM5B inh inconclusive
Cn1ncc2c(C(=O)Nc3cccc(F)c3)cc(-c3ccccc3C(F)(F)F)nc21	none (no result: KDM5B inh)
COc1ccccc1-c1ccc(C(=O)N2CCC(NC(=O)NC(C)C)CC2)cc1	none (no result: KDM5B inh)
C[S+](=O)([O-])c1cccc(-c2cnc3[nH]cc(CC(N)=O)c3c2)c1	none
NC(=O)c1cc(-c2csc(NC3CCCC3)n2)ccc1O	none (no result: IP6K1 inh)
CC(=O)c1ccc(OC(=O)c2c(-c3ccccc3Cl)noc2C)cc1	IP6K1 inh -42 | IP6K1 inh cnf inactive
CCOc1ccc(CNC(=O)CCS(=O)(=O)c2cc3c4c(c2)CCN4C(=O)CC3)cc1OC	IP6K1 inh -28 | IP6K1 inh cnf inactive
COc1ccc(CCC(=O)NC(C)C(=O)N2CCN(c3ccccn3)CC2)cc1 (configuration not stated)	KDM5B inh inconclusive
CCOc1ccccc1N1CC(c2nc3ccccc3n2CCCOc2ccc(OC)cc2)CC1=O (configuration not stated)	IP6K1 inh -27 | IP6K1 inh cnf inactive
CC(=O)N(C1CC1)C1CCOC2(CCN(C(=O)c3cc(C)n(C)n3)CC2)C1 (configuration not stated)	none (no result: KDM5B inh)
NC(=O)Cc1c[nH]c2ncc(-c3cccc(O)c3)cc12	KDM5B inh inconclusive, IP6K1 inh -38 | IP6K1 inh cnf inconclusive
CNC(=O)c1ccc2nnc(-c3ccc(Cl)cc3)n2c1	none (no result: KDM5B inh)
Cc1ccc(C)c(N2CCN(S(=O)(=O)c3csc(C(N)=O)c3)CC2)c1	IP6K1 inh -30 | IP6K1 inh cnf inconclusive
O=Cc1ccc(CN2CCSCC2)o1	none (no result: IP6K1 inh)
CSc1ccc(CCNC(=O)c2cnc3c(C)cccn3c2=O)cc1	IP6K1 inh -29 | IP6K1 inh cnf inactive
Cc1ccn2c(Nc3ccc4c(c3)OCCO4)c(-c3cccs3)nc2c1	KDM5B inh inconclusive, IP6K1 inh -27 | IP6K1 inh cnf inactive
COc1ccc(OC)c([S+](=O)([O-])c2nnn3c2nc(N2CCOCC2)c2ccccc23)c1	none
CCC[C@H]1CN(C(=O)c2ccccc2Cc2ccc(C)cc2)C[C@@H]1N	IP6K1 inh -26 | IP6K1 inh cnf inactive
O=C(O)CCC1CCCN(S(=O)(=O)c2ccccc2)C1 (configuration not stated)	none
Cc1ccc(C)c(Cn2cc(S(=O)(=O)c3ccc(Cl)cc3)c(=O)c3cc(F)ccc32)c1	IP6K1 inh -25 | IP6K1 inh cnf inactive
COc1ccccc1-c1cc(C(=O)N2CCCC2)c2cnn(C)c2n1	none
CCNc1ncnc2sc3c(c12)CCN(C(=O)CCOC)C3	KDM5B inh inconclusive
N#CC1(C(=O)Nc2cccc(Br)c2)CCCC1	none (no result: IP6K1 inh)
O=C(CCn1ccn2nc3c(c2c1=O)CCCC3)NCc1ccc(F)c(Cl)c1	none
COC(=O)CNC(=O)c1cc(-c2ccccc2OC)c2cnn(C)c2n1	KDM5B inh inconclusive
Cc1ccccc1NC(=O)c1c(C)oc2ccc(O)c(CN3CCCCCC3)c12	KDM5B inh inconclusive, IP6K1 inh -26 | IP6K1 inh cnf inactive
CCN1CC(c2ccccc2)CC2(CCN(C(=O)COC)CC2)C1 (configuration not stated)	IP6K1 inh -27 | IP6K1 inh cnf inactive
O=C(O)c1cccc(NC(=O)c2cccc(S(=O)(=O)Nc3cccc(C(=O)O)c3)c2)c1	KDM5B inh inconclusive, IP6K1 inh -28 | IP6K1 inh cnf inconclusive
CN1CCC(Nc2nc(Nc3ccc(Oc4ccccc4)cc3)c3c(=O)[nH]cc(Br)c3n2)CC1	IP6K1 inh -41 (no result: KDM5B inh) | IP6K1 inh cnf inconclusive
CN(Cc1nc(-c2ccncc2)no1)C1CCC2(CCNCC2)CC1	IP6K1 inh -41 | IP6K1 inh cnf inactive
O=C(CCCc1c[nH]c2ccccc12)N1CCc2c(nc3cc(-c4ccccc4)[nH]n3c2=O)C1	KDM5B inh inconclusive
Cc1noc(C)c1CCC(=O)NC1CCCc2c1[nH]c1c(Cl)cccc21 (configuration not stated)	none
